Data as given in PubChem BioAssay AID2662 (National Center for Advancing Translational Sciences (NCATS), 2010).
Among all 290,000 compounds or so, about 110 (0.038%) were called active. Not shown: some 3% with an inconclusive outcome. Calls follow the shape of the dose curve; as a rule, active = well fitted inhibition curve with a large enough effect in the polarisation, with a control signal flat (not every such curve was filed as active); inconclusive = small, poorly fitted or top-dose-only effect, or effect the other way, or a change in a side signal; inactive = no such curve, though single readings can be large or run the other way; the % refers to the polarisation. The sample as a whole holds a higher share of actives than the screen did.

target: Histone-lysine N-methyltransferase 2A (Homo sapiens) (UniProt Q03164); assay: qHTS Fluorescence Polarization Assay for Inhibitors of MLL CXXC domain - DNA interaction; settings: MLL-CXXC / FITC-HOXA9 DNA fluorescence polarization; series mostly up to 115 µM; activity change, negative = inhibition: at the top concentration
Sequence (Q03164 whole entry, looked up, the tested form may be a part): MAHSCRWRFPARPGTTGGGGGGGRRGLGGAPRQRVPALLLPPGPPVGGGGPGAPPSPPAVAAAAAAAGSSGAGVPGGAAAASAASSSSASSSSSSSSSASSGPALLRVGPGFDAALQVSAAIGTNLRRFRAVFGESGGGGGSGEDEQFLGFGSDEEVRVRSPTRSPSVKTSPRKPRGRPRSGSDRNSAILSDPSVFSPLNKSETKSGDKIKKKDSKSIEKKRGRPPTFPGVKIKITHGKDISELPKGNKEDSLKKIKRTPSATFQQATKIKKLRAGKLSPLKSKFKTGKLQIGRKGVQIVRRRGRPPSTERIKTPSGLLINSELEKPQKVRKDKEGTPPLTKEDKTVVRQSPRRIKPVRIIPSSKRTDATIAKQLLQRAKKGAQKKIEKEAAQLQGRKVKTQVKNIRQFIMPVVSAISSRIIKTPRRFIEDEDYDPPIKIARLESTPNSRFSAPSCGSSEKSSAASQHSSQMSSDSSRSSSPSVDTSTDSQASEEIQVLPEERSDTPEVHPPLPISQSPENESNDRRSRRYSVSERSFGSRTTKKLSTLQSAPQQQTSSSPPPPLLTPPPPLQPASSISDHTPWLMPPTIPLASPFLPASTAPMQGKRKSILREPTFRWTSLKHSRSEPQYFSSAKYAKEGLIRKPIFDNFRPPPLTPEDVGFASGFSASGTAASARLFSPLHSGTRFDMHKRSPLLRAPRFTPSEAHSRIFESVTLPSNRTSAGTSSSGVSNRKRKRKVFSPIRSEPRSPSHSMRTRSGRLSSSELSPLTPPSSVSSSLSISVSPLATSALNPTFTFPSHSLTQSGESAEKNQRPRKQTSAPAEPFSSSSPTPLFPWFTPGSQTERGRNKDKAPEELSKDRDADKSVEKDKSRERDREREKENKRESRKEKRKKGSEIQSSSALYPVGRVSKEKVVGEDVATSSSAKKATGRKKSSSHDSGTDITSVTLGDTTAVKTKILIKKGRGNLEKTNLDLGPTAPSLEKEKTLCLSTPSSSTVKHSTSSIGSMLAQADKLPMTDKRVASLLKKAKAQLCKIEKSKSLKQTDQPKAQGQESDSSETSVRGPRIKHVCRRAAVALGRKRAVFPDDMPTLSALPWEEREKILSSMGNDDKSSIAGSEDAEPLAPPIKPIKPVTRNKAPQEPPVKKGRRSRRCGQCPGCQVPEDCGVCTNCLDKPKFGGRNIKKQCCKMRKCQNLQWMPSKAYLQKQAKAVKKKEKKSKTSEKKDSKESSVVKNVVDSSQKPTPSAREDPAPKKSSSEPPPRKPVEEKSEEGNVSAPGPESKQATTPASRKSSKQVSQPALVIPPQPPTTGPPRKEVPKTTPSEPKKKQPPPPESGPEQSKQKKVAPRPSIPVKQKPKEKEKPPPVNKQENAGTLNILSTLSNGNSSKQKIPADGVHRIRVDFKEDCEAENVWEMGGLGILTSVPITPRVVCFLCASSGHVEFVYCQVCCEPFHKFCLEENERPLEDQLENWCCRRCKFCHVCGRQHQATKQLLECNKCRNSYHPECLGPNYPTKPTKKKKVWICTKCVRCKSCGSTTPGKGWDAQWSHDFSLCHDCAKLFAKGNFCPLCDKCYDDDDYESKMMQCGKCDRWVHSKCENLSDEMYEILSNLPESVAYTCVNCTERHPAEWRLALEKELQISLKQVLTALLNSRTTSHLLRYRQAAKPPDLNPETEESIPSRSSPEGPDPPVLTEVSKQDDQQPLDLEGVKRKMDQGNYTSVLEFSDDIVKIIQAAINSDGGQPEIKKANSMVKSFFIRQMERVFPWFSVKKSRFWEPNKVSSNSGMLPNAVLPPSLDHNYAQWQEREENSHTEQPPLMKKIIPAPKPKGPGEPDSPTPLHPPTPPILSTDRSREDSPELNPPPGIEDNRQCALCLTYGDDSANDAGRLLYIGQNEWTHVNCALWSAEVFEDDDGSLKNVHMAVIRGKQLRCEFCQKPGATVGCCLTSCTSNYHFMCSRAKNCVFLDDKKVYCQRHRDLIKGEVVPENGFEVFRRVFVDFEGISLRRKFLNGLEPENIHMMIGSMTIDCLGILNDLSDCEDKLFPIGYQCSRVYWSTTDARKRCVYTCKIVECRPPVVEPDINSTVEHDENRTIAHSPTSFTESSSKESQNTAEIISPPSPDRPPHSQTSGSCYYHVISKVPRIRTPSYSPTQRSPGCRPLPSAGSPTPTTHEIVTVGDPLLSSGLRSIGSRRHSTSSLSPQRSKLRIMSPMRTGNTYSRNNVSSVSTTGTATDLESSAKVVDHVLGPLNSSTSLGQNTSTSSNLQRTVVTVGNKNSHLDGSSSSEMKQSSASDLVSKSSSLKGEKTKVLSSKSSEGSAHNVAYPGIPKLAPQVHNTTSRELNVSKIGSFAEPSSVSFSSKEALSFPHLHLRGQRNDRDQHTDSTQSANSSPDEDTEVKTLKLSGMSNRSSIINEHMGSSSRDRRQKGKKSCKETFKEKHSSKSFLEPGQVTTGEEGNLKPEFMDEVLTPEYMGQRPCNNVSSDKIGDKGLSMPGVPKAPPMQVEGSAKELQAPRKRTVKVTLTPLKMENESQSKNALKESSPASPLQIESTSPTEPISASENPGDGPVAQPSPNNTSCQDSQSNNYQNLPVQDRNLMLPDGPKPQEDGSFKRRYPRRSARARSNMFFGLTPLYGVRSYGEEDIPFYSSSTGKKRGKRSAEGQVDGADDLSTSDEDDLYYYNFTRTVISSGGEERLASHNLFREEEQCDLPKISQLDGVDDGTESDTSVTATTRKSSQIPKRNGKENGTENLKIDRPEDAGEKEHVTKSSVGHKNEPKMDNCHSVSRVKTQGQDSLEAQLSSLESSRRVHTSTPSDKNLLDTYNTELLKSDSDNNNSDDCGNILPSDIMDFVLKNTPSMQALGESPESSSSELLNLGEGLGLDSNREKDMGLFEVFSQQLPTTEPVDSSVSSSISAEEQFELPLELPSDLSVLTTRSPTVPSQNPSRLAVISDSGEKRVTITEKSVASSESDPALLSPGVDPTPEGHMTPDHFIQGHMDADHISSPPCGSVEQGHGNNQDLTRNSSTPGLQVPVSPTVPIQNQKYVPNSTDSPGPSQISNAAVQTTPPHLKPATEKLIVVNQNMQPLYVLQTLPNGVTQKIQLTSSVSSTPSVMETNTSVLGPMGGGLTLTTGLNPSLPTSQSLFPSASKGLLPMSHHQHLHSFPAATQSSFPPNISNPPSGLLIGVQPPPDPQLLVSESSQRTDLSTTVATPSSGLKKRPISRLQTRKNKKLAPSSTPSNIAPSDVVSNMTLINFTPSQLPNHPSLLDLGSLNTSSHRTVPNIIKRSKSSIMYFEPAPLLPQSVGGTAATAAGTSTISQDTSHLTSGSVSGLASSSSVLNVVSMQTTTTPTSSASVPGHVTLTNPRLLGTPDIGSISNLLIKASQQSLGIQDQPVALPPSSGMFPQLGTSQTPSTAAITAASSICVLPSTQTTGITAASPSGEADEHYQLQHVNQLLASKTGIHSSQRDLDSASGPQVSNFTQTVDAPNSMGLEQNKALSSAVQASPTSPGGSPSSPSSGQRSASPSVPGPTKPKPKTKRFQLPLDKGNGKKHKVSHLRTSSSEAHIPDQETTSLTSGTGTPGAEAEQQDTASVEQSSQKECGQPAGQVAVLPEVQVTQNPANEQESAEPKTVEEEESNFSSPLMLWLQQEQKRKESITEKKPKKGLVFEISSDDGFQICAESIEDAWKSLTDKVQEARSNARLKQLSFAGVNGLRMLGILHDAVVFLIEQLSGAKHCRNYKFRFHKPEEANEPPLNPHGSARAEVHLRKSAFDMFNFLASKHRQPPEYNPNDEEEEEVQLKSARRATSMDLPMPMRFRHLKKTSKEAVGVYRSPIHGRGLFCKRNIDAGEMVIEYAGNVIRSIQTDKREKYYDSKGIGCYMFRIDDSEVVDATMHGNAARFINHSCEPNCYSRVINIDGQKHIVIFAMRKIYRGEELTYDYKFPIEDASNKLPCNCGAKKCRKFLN
In short: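 Fluorescence polarization: 7 uM MLL-CXXC (stock) preincubated 5 min with compounds, then 50 nM fluorescein-HOX-A9 DNA (stock) added; 30 min ambient. Buffer 50 mM Tris-HCl pH 7.5, 50 mM NaCl, 1 mM DTT, 0.05% BSA.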
Potency is read from the fitted curve at half-maximal effect.

Activity change, negative = inhibition, inactive:
C[C@H](NC(=O)C1CCN(S(=O)(=O)c2ccccc2)CC1)C(=O)NCc1ccccc1 -1.11%, CC(=O)Nc1cccc(Nc2nc(-c3cccs3)nc3ccccc23)c1 6.15%, Cc1ccc(C(=O)N2CC(=O)Nc3ccc(F)cc3C2c2ccc(F)cc2)cc1 (stereo not given) 10.6%, Cc1cccc(C)c1-n1c(C)cc(/C=C2\C(=O)NN(c3ccccc3)C2=O)c1C -14.4%, COCCCN1C(=O)C(=O)/C(=C(/O)c2ccc(S(=O)(=O)N3CCOCC3)cc2)C1c1ccc(F)cc1 (stereo not given) -6.08%, O=C(NCc1ccncc1)C1CCN(C(=O)c2cccc(Cl)c2)CC1 7.78%, O=c1c2cc([N+](=O)[O-])ccc2nc2n1CCC2 9.68%, Cc1cccc(CN2CCC(n3nccc3NC(=O)c3ccccc3C)CC2)n1 0.021%, NNC(=O)CSc1nnc(-c2ccccc2)n1-c1ccccc1 6.34%, CCCNC(=O)c1cnc(-c2ccccc2)nc1-c1ccccc1 18.4%, COC(=O)c1ccc(CNC(=O)C2CCC(=O)N(Cc3cccc(F)c3)C2)cc1 (stereo not given) 4.84%, C#CCOc1ccc(/C=C2/C(=O)NN(c3ccccc3)C2=O)cc1OC 3.2%, O=C(NCCCn1ccnc1)c1cc(Br)c(Br)s1 1.28%, O=C(NCc1ccncc1)C(=O)NCC1OCCN1S(=O)(=O)c1ccc(Br)cc1 (stereo not given) 11%, Cc1cccc(-n2ncc(Cl)c(Cl)c2=O)c1 0.435%, CCN(CC(=O)Nc1ccc2c(c1)OCO2)S(=O)(=O)c1ccccc1 4.81%, NC(=O)C(=O)N/N=C/c1ccc([N+](=O)[O-])o1 -4.71%, NC(=O)C1CCN(C(=O)/C(=C/c2ccco2)NC(=O)c2ccccc2)CC1 4.99%, Cc1nn(C)c(Cl)c1CN1CCC(Oc2ccc(C(=O)N3CCCC3)cc2)CC1 4.04%, Cc1cn([C@H]2CC(F)[C@@H](CO)O2)c(=O)[nH]c1=O (stereo not given in full) -6.09%, O=C(NCCN1CCOC1=O)C1CCC(=O)N(CCc2ccc(Cl)cc2)C1 (stereo not given) -2.88%, COc1ccc(C)cc1N(C(=O)Cn1nnc(-c2ccc(C)o2)n1)C(C(=O)NC1CCCC1)c1ccncc1 (stereo not given) -1.23%, O=C(NCCCn1ccnc1)c1cc2c(s1)CCCC2 -5.38%, O=C(NC1CCN(S(=O)(=O)c2ccc(F)cc2)CC1)c1ccccc1 -1.5%, CC(=O)c1nn(-c2cccc(C(F)(F)F)c2)c(=O)[nH]c1=O 48.5%, O=C1CCC(C(=O)N2CCN(c3ccccc3Cl)CC2)CN1CC1CCCCC1 (stereo not given) -0.943%, CCOc1ccc2nc(N(CCCN(C)C)C(=O)c3ccc(C(=O)c4ccccc4)cc3)sc2c1 5.3%, CC(=O)c1c(C)n(-c2ccc(C)cc2)c2ccc(O)cc12 8.81%, Cc1ccc(S(=O)(=O)N/N=C(\c2ccccc2)C2CC2)cc1 -5.98%, O=C(O)C(c1ccccc1)N1C(=O)/C(=C\c2ccc(-c3cccc(Cl)c3)o2)SC1=S (stereo not given) 49.4%, CCCCc1nc2cc(C(=O)NCCc3cnn(C)c3)ccc2o1 8.7%, Cc1cnc(C(=O)Oc2cccc(Cl)c2Cl)cn1 -0.91%, CCOC(=O)C1CCN(S(=O)(=O)c2ccc3c(c2)N(C)C(=O)CC(=O)N3C)CC1 10.6%, CC(C(=O)Nc1ccc(O)c(C(=O)O)c1)N1C(=O)/C(=C/c2cccs2)SC1=S (stereo not given) 15.5%, COc1ccc(CNc2cc(C)cc(C)c2)cc1OC -3.72%, COC(=O)c1ccccc1NC(=O)C1(S(=O)(=O)c2ccc(Cl)cc2)CC1 3.5%, COCCN1CCN(C(=O)c2cc(COc3ccc(F)cc3Cl)on2)CC1 -5.58%, CCCNC(=O)c1ccc(N2CCC3(CC2)CC(c2ccc(Cl)cc2)=NO3)c([N+](=O)[O-])c1 1.09%, COc1ccc(N(CC(=O)Nc2ccc(F)c(F)c2)S(=O)(=O)c2c(C)[nH]c(=O)[nH]c2=O)cc1 -1.33%, Cc1cccc(S(=O)(=O)N2CN(CC3CCCO3)c3nc4ccccc4nc32)c1 (stereo not given) 3.53%, COc1cc(CN2CCCC(C(=O)c3ccc(SC)cc3)C2)cc(Cl)c1O (stereo not given) 14.6%, COc1ccc(C)cc1Nc1nc(C)nc2c1oc1ccccc12 15.3%, Cc1cc(C)nc(N/N=C/c2c(CO)cnc(C)c2O)n1 27%, Cc1ccc(/C=C2/SC(=S)N(CCC(=O)NCCCN3CCOCC3)C2=O)cc1 -11.8%, Cc1cc(=O)oc2c3c(cc(OCC(=O)N[C@H](C(=O)O)c4ccccc4)c12)OC(C)(C)CC3 13.2%, Cc1ccc(CNC(=O)C(=O)c2cn(CC(=O)N3CCCC3)c3ccccc23)cc1 1.78%, COc1ccc(CCNS(=O)(=O)c2cn(C)nc2C)cc1 8.13%, Cc1cccn2c(=O)c3cc(C(=O)NCCN4CCOCC4)c(=N)n(Cc4cccnc4)c3nc12 2.89%, Cc1cccc(-c2noc(CCC(=O)NC3CCCC3)n2)c1 3.93%, COc1ccc2nc(C)cc(Nc3cccc(C(=O)O)c3)c2c1 -14.3%, Cc1ccc(S(=O)(=O)c2nc(-c3cccs3)oc2NCc2cccnc2)cc1 6.33%, COc1ccccc1OCC(=O)Nc1c2c(nn1-c1ccc(F)cc1)CS(=O)(=O)C2 -15.3%, O=C(Nc1cccc(C(F)(F)F)c1)c1cc(Br)cc(Br)c1O -2.42%, Cc1ccc(NC(=O)CSc2cccc3cccnc23)c(C)c1 -0.728%, COc1cc(/C=C2/C(=O)NN(c3cccc(Cl)c3)C2=O)cc(Br)c1O -14.9%, O=S(=O)(c1ccc(Br)c2ccccc12)N1CCOCC1 -2.11%, CC(=O)Nc1ccc(C(=O)N(C2=NC(C)CS2)c2ccc(Cl)cc2)cc1 (stereo not given) -7.05%, Cc1c(CNCCc2ccccc2)c(C(=O)O)c(C)n1-c1ccccc1 -4.55%, Cn1c(N2CCOCC2)c(C=O)c2ccccc21 -5.67%, CCOC(=O)Cn1c(O)c(N=NC(=O)CNC(=O)Cc2ccccc2)c2ccccc21 -5.83%, O=C(CNC(=O)[C@@H]1Cc2ccccc2CN1)NC1CCCCC1 -11.1%

Potency, inactive:
CN(C(=O)c1ccccc1)c1nccnc1C#N

Potency, active:
O=C1NN(c2ccccc2)C(=O)/C1=C/c1ccc(-c2cccc(C(=O)O)c2)o1 20 µM, COc1ccc(S(=O)(=O)/N=C2\C=C(NS(=O)(=O)c3ccccc3)C(=O)c3ccccc32)cc1 25.1 µM, CCOC(=O)/C(N=Nc1cc(C(=O)O)cc(C(=O)O)c1)=C(\O)CCl 25.1 µM
